Inconclusive results are not listed. Entries that show only a call come without a potency. Calls of active or inactive are those of the source. Calls come from the whole dose curve; as a rule, active = well fitted activation curve with a large enough effect in the signal ratio in the repeat runs (not every such curve was filed as active); inconclusive = weak or mixed curves, or effect the other way; inactive = flat fitted curve, though single readings scatter; the % refers to the signal ratio.

The target in the assay is Bile acid receptor (Homo sapiens) (UniProt Q96RI1). Put plainly: qHTS assay to identify small molecule agonists of the farnesoid-X-receptor (FXR) signaling pathway (AID 743220). The following applies: HEK293T FXR-UAS-bla, beta-lactamase FRET ratio, 16 h; series mostly up to 62.6 µM. From the text: National Center for Advancing Translational Sciences [NCATS]
Chain of Bile acid receptor (Homo sapiens) (Q96RI1 whole entry, looked up): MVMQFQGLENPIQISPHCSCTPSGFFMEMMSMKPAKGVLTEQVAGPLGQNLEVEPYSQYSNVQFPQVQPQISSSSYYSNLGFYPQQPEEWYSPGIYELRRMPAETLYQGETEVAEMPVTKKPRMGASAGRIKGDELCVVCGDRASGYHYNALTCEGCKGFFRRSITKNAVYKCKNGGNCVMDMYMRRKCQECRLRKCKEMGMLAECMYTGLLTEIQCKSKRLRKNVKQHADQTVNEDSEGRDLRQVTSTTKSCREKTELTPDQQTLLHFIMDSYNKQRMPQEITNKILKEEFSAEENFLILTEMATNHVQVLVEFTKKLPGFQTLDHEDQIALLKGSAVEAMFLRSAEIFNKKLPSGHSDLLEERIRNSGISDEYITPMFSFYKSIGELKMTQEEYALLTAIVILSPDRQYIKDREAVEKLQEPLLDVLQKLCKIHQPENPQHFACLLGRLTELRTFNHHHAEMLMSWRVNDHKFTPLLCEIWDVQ
NIH Chemical Genomics Center [NCGC]
U.S. Environmental Protection Agency [EPA]
National Institutes of Environmental Health Sciences [NIEHS]
National Toxicology Program [NTP]
U.S. Food and Drug Administration [FDA]
The farnesoid-X-receptor (FXR), a nuclear hormone receptor, is highly expressed in liver, intestine, kidney and adrenal cortex. Natural ligands of FXR are the bile acids (Cholic acid, Chenodeoxy cholic acid etc). FXR is an important regulator of diverse metabolic pathways, including the bile acid homeostasis, lipid and glucose metabolisms. FXR regulates the expression of target genes by binding either as a monomer or as a heterodimer with the retinoid X receptor (RXR). Numerous studies have reported that FXR exerts protective function during cholestasis, diabetes, liver regeneration, and cancer. To identify compounds that activate FXR signaling, GeneBLAzer FXR-UAS-bla HEK 293T cell line (Invitrogen, Carlsbad, CA) containing a beta-lactamase reporter gene under the control of a UAS response element was used to screen the Tox21 10K compound library.
Tox21 Assay Protocol Summary:
FXR-bla cells were dispensed at 5000 cells/5uL/well in 1536-well black wall/clear bottom plates using a Multidrop Combi (Thermo Fisher Scientific, Waltham, MA) dispenser. After the assay plates were incubated at 37C and 5% CO2 for 5 h, 23 nL of compounds dissolved in DMSO, positive controls or DMSO only was transferred to the assay plate by a Pintool station (Kalypsys, San Diego, CA). The assay plates were incubated at 37C for 16 h. After 1 uL of LiveBLAzerTM B/G FRET substrate was added using a Bioraptr Flying Reagent Dispenser (FRD) workstation (Beckman Coulter, Indianapolis, IN), the plates were incubated at room temperature for 2 h, and fluorescence intensity was measured by an Envision plate reader (PerkinElmer, Shelton, CT).
On to `O=C(O)Cc1ccc(OCCNC[C@H](O)c2ccccc2)cc1`, for which the Potency result was “inactive”.
On the same count and under the same terms, the result for `CCOC(=O)N1CCC(=C2c3ccc(Cl)cc3CCc3cccnc32)CC1` reads “inactive”; that for `Cc1cc(Nc2ccc(O)cc2)ccc1N`, “inactive”; that for `CC1CCCCN1CCCOC(=O)c1ccc(OC2CCCCC2)cc1` (stereo not given), “inactive”.
Same read-out and setting: the result for `CCc1cccc(C)c1` reads “inactive”; that for `CC(C)(c1cc(Br)c(OCCO)c(Br)c1)c1cc(Br)c(OCCO)c(Br)c1`, “inactive”; that for `CC(CN(C)C)CN1c2ccccc2CCc2ccccc21` (stereo not given), “inactive”.
For the molecule `CN(Cc1cc(Br)cc(Br)c1N)C1CCCCC1`, the Potency entry was “inactive”.
Consider `NCCCCCCNCCCCCCN`, for which the Potency result is “inactive”.
Take `CCCCCCCC/C=C\CCCCCCCC(=O)NCc1ccc(O)c(OC)c1`: the Potency entry was “inactive”.
`Cc1nc(Nc2ncc(C(=O)Nc3c(C)cccc3Cl)s2)cc(N2CCN(CCO)CC2)n1`: the Potency entry was “inactive”.
As for `Clc1ccc(C(c2ccccc2Cl)C(Cl)Cl)cc1` (stereo not given), the Potency result was “inactive”.
In the case of `CCC(=O)OCCc1ccccc1`, the Potency result is “inactive”.
On the same count and under the same terms, next, `[O]=[Zr]`: “inactive”.
On to `N[C@@H](CSSC[C@H](N)C(=O)O)C(=O)O`, for which the activation is -0.652% [at 0.55 µM] (inactive).
In the case of `C=CC(=O)OCCC#N`, the Potency entry is “inactive”.
In the case of `CN1CCN(C2Cc3ccccc3Sc3ccc(Cl)cc32)CC1` (stereo not given), the Potency result was “inactive”.
On to `Cc1ccc(-n2[nH]c(C)c(N=Nc3cccc(-c4cccc(C(=O)O)c4)c3O)c2=O)cc1C`, for which the Potency result was “inactive”.
Still for that read-out and setting: the result for `C[C@@H]1CC[C@H]2C(C)(C)[C@H]3C[C@@]12CC[C@@]3(C)O` reads “inactive”; that for `CCOC(=O)[C@@](C)(N)Cc1ccc(O)c(O)c1`, “inactive”.
Regarding `CCCCCCCOC(=O)c1ccc(O)cc1`, the Potency result is “inactive”.
Turning to `Cc1ccc2ccc3cccc4ccc1c2c34`, the Potency entry is “inactive”.
Consider `Cc1cccc(C)c1NC(=O)CN1CCN(CCCC(c2ccc(F)cc2)c2ccc(F)cc2)CC1`, for which the Potency entry was “inactive”.
On the same count and under the same terms, the result for `CCCCCCCCCC(=O)N(C)C` reads “inactive”.
Consider `CNC(=O)c1cc(Oc2ccc(NC(=O)Nc3ccc(Cl)c(C(F)(F)F)c3)cc2)ccn1`, for which the Potency result was “inactive”.
Turning to `C=CC(C)(CCC=C(C)C)OC(=O)/C=C/c1ccccc1` (stereo not given), the Potency entry is “inactive”.
Turning to `Cc1c(C(=O)O)cccc1[N+](=O)[O-]`, the Potency entry was “inactive”.
Take `COCC(=O)O[C@]1(CCN(C)CCCc2nc3ccccc3[nH]2)CCc2cc(F)ccc2[C@@H]1C(C)C`: the Potency result was “inactive”.
On to `CCNc1nc(NC(C)CC)nc(OC)n1` (stereo not given), for which the Potency result was “inactive”.
Turning to `C[C@]12CC[C@H]3C(=CCc4cc(O)ccc43)[C@@H]1CCC2=O`, the Potency entry was “inactive”.
On to `NC(=O)c1nc(-c2cccc(-c3cc(F)ccc3OCC(F)(F)C(F)(F)F)c2)n[nH]1`, for which the Potency entry was “inactive”.
Turning to `CCN(CC)CCNc1ccc(CO)c2sc3ccccc3c(=O)c12`, the Potency entry is “inactive”.
Regarding `S=P(N1CC1)(N1CC1)N1CC1`, the Potency entry was “inactive”.
`C(=C/c1ccccc1)/c1ccccc1`: the Potency result was “inactive”.
On the same count and under the same terms, the result for `CCCCCCCC/C=C\CCCCCCCC(=O)OCCOC(=O)CCCCCCC/C=C\CCCCCCCC` reads “inactive”.
Take `CC(=O)Oc1ccc(C2(c3ccc(OC(C)=O)cc3)Oc3ccccc3NC2=O)cc1`: the Potency entry was “inactive”.
As to `CC1(C)C(=O)N(Br)C(=O)N1Br`, the Potency result is “inactive”.
As for `O=C(c1ccccc1)c1cc(Cl)ccc1O`, the Potency result is “inactive”.
`CC(C(O)c1ccccc1)N(C)CCOC(c1ccccc1)c1ccccc1` (stereo not given): the Potency result is “inactive”.
Take `CCCCN(CCCC)CCC(O)c1cc2c(Cl)cc(Cl)cc2c2cc(C(F)(F)F)ccc12` (stereo not given): the Potency result is “inactive”.

The values are drawn from PubChem BioAssay (Tox21).
